High-throughput results (PubChem BioAssay)
Shown are actives, neighbours in structure and some others; about 21% of the full set was active somewhere.
Pf growth 48h – inhibits P. falciparum growth in the first generation, 48 h. 310,000 tested, 5.9% active. AID 504832. P. falciparum luciferase growth in erythrocytes, 48 h. Potency, µM (series often up to 28.7 µM), inactives show top-dose activity change, negative = inhibition, usual class: inhibitors; note: potency is the fitted concentration of half-maximal effect; % is set by controls: 0 for no effect and ±100 for the full control effect
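Parasite viability was followed by luminescence of a genomically integrated firefly luciferase. Cultures held 0.1% parasitemia at 2% hematocrit (final), incubated under 5% CO2 at 37 C.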
Pf growth 96h – P. falciparum growth inhibition at 96 hour, primary screen for plastid delayed-death inhibitors; P. falciparum luciferase reporter growth, 96 h; Potency, µM (series often up to 28.7 µM), for the others: top-dose activity change, negative = inhibition, usual class: inhibitors; 320,000 tested, 6.9% active; AID 504834; note: potency is the fitted concentration of half-maximal effect; % is set by controls: 0 for no effect and ±100 for the full control effect
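Parasite growth measured via integrated firefly luciferase reporter in P. falciparum. Infected erythrocytes at 2% hematocrit, 0.05% parasitemia final were treated 96 hours at 37 C under 5% CO2, and luminescence was read.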
Shiga inhibitor – Shiga toxin inhibition; Vero cells, Shiga toxin protein synthesis inhibition reporter; inhibition, % at 38.7 µM; 290,000 tested, 9.2% active; in the data active = inhibition mostly above about 28%, no sharp cut-off; inactive = mostly below about 43%; note: 0% is about no effect
Cycloheximide cs – counter-screen for Shiga toxin inhibitors: cycloheximide protein synthesis inhibition | cell reporter, cycloheximide protein synthesis inhibition counterscreen | max response, % | 300,000 tested, 12% active | AID 2314; in the data active = max response mostly above about 13%, no sharp cut-off; inactive = mostly below about 14%; note: read at 38.3 µM for the half of the compounds with a filed dose; 0% is about no effect
Numbers without * were called inactive; [ ] = dose if it differs, or a comment. Unless noted, calls come from the whole dose curve; as a rule, active = well fitted inhibition curve with a large enough effect; inconclusive = small, poorly fitted or top-dose-only effect, or another doubt; inactive = no such curve, though single readings can be large or run the other way.

Screening Cc1ccc(C)c(NC(=S)NNC(=O)c2ccco2)c1 returned Pf growth 48h 18%, Pf growth 96h 7%[5.75 µM], Shiga inhibitor 16 and Cycloheximide cs 18.
For NC(CC(=O)Nc1ccc(Oc2cc(F)c(F)cc2Br)cc1)C(=O)O (stereo not given) the results were Shiga inhibitor -4 and Cycloheximide cs -4.
For C#Cc1ccc(CN2CCN(CCCc3ccccc3)C(CCO)C2)cc1 (stereo not given) the results were Pf growth 48h -19%, Pf growth 96h inconclusive and Cycloheximide cs -3.
Screening CN1CCCC(OC(=O)c2ccc3c(c2)OCCO3)C1 (stereo not given) returned Pf growth 48h 45%, Shiga inhibitor 21 and Cycloheximide cs 13*.
`O=c1cc(-c2ccccc2)nc(SCCOc2ccccc2Cl)[nH]1` gave Pf growth 48h 7%, Pf growth 96h 7.4µM*, Shiga inhibitor 24 and Cycloheximide cs -4.
CC(OC(=O)c1cc2ccccc2cc1O)C(=O)Nc1ccc(S(N)(=O)=O)cc1 (stereo not given) was read as Pf growth 48h 0%, Pf growth 96h 20%, Shiga inhibitor -9 and Cycloheximide cs -1.
For COc1ccccc1N1CCN(C(=O)c2ccccc2Oc2ccccc2)CC1 the results were Pf growth 48h 13µM*, Pf growth 96h inconclusive, Shiga inhibitor -39 and Cycloheximide cs 10.
`COc1ccc2sc(-c3ccccc3OC)c(-c3ccc4c(c3)OCCO4)c2c1` gave Pf growth 48h 10µM* and Pf growth 96h 2.6µM*.
`Cc1nnc(C)n1/N=C/c1cccnc1` gave Pf growth 48h -13%, Shiga inhibitor -12 and Cycloheximide cs -3.
Screening O=C(OCC(=O)N1CCN(c2ccccc2)CC1)c1ccc(O)cc1O returned Pf growth 48h inconclusive, Pf growth 96h inconclusive, Shiga inhibitor 14 and Cycloheximide cs 0.
Screening CCCC(=O)N1CCN(c2ccc(NC(=O)c3cc4ccccc4o3)cc2Cl)CC1 returned Pf growth 48h 1.5µM*, Pf growth 96h 7%, Shiga inhibitor 11 and Cycloheximide cs 13.
Screening O=C(/C=C/c1ccccc1)Nc1nnc(-c2ccco2)o1 returned Pf growth 48h -15%, Pf growth 96h -43%[1.15 µM], Shiga inhibitor 1 and Cycloheximide cs -7.
Screening Cc1onc(-c2ccccc2Cl)c1C(=O)NC(=S)NCCc1ccccc1 returned Pf growth 48h -20%, Pf growth 96h 33%, Shiga inhibitor -5 and Cycloheximide cs -3.
Screening COc1cc(OC)c2c(-c3cccc(-c4ccc(C#N)cc4)c3)cc(=O)oc2c1 returned Shiga inhibitor inactive and Cycloheximide cs 13.
Screening CC(C)C(C(=O)NCc1ccco1)N(Cc1ccco1)C(=O)CNS(=O)(=O)c1ccccc1 (stereo not given) returned Pf growth 48h -10%, Pf growth 96h 0%, Shiga inhibitor -3 and Cycloheximide cs 1.
Screening O=C(OC1C[C@H]2CC[C@@H](C1)[N+]21CCCC1)C(O)(c1ccccc1)c1ccccc1 (stereo not given in full) returned Pf growth 48h 6.7µM* and Pf growth 96h 9%.
Screening N#Cc1ccc(C(=O)CN2CCN(c3ccccc3)CC2)cc1 returned Pf growth 48h inconclusive, Pf growth 96h -7%, Shiga inhibitor 20 and Cycloheximide cs -2.
Cc1cccc(Nc2ncnc3nc[nH]c23)c1 was read as Pf growth 48h 67%, Pf growth 96h inconclusive, Shiga inhibitor 65* and Cycloheximide cs 39*.
CCc1ccc(NC(=O)c2cnccn2)cc1 was read as Pf growth 48h 481%, Pf growth 96h -5%, Shiga inhibitor 55* and Cycloheximide cs 38*.
`Cc1cc(NC(=O)CCC(=O)N(CC(=O)NCC2CCCO2)c2ccc(F)c(Cl)c2)no1` (stereo not given) gave Pf growth 48h 5%, Pf growth 96h -6%, Shiga inhibitor -15 and Cycloheximide cs -3.
For COc1ccc(-c2cc(C(F)(F)F)nc(N3CCCCC3)n2)cc1OC the results were Pf growth 48h 3.3µM*, Pf growth 96h 75%, Shiga inhibitor -4 and Cycloheximide cs -2.
Screening CC(C)CN(C(=O)CSc1nc2ccccc2c(=O)n1C)C1CCS(=O)(=O)C1 (stereo not given) returned Pf growth 48h inconclusive and Pf growth 96h -83%.
Screening c1ccc(Cc2nnc(-c3ccccc3)o2)cc1 returned Pf growth 48h 84%, Pf growth 96h 19%, Shiga inhibitor -37 and Cycloheximide cs -6.
`O=C1NC(c2ccccn2)Nc2sc3c(c21)CCC3` (stereo not given) gave Pf growth 48h 59%, Pf growth 96h 2%, Shiga inhibitor 99* and Cycloheximide cs 31*.
Screening CCCCn1c(=O)c2[nH]c(C34CC5CC(CC3C5)C4)nc2n(CCCO)c1=O returned Shiga inhibitor -8 and Cycloheximide cs 1.
CCOC(=O)N1CCN(C(=O)CS(=O)(=O)c2cn(Cc3cccc(F)c3)c3ccccc23)CC1 was read as Pf growth 96h 3%, Shiga inhibitor -3 and Cycloheximide cs -2.
`Cc1cc(C)n(-c2cc(C(C)(C)C)nc3c(-c4ccc(Cl)cc4)cnn23)n1` gave Pf growth 48h inconclusive, Pf growth 96h inconclusive, Shiga inhibitor 64* and Cycloheximide cs 29*.
For CC(=O)Nc1cccc(C(=O)/C=C/c2ccc(/C=C/C(=O)c3cccc(NC(C)=O)c3)cc2)c1 the results were Pf growth 48h 2.9µM*, Pf growth 96h 9.3µM*, Shiga inhibitor 45 and Cycloheximide cs 35*.
Screening CCN(CC)CCCNc1nc2ccccc2c2nc(-c3ccncc3)nn12 returned Pf growth 48h 6.6µM*, Pf growth 96h 4.1µM*, Shiga inhibitor -6 and Cycloheximide cs -3.
For O=C(CNC(=O)c1ccccc1F)N/N=C/c1cc(Br)ccc1OC(=O)/C=C/c1ccco1 the results were Pf growth 48h 10µM*, Pf growth 96h inconclusive, Shiga inhibitor 37 and Cycloheximide cs 2.
CC(C)CC(=O)N=C1SC2CS(=O)(=O)CC2N1Cc1ccccc1Cl (stereo not given) was read as Pf growth 48h -2%, Pf growth 96h 10%, Shiga inhibitor 45 and Cycloheximide cs 0.
For Cc1ccc(S(=O)(=O)CCC(=O)N(C)C2CCCCC2)cc1 the results were Pf growth 48h 8%, Pf growth 96h -15%, Shiga inhibitor 26 and Cycloheximide cs 13*.
Screening CCCCc1c(O)nc2ccccn2c1=O returned Pf growth 48h inconclusive, Pf growth 96h 12µM*, Shiga inhibitor -5 and Cycloheximide cs -2.
`O=C(Nc1cc(Cl)cc(Cl)c1)c1cccnc1` gave Pf growth 48h inconclusive, Pf growth 96h 19% and Cycloheximide cs -3.
`O=C(NC1CCOCC1)C1CCC(=O)N(Cc2ccc(Cl)cc2)C1` (stereo not given) gave Pf growth 48h 9%, Pf growth 96h inconclusive, Shiga inhibitor -26 and Cycloheximide cs -1.
CCOC(=O)CN1C(=O)CC(c2ccccc2)C1=O (stereo not given) was read as Pf growth 48h 2%, Pf growth 96h inconclusive, Shiga inhibitor -15 and Cycloheximide cs -1.
